Out of some 310,000 compounds screened, about 11,000 (3.5%) were called active. A call without a number means that no potency is given here. Not shown: some 8% with an inconclusive outcome. The full list was thinned out, with actives kept by preference. Values without a mark were called inactive. The call rests on the fitted dose curve; in most records, active means well fitted inhibition curve with a large enough effect; inconclusive means small, poorly fitted or top-dose-only effect, or effect the other way; inactive means flat fitted curve, though single readings scatter.
Potency means the concentration at half of the fitted maximal effect.

The assay in a line: VP16 counterscreen qHTS for inhibitors of ROR gamma transcriptional activity.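 Further: Gal4-VP16 expression switched on by copper sulfate through the metallothionein promoter; nearly all actives have a fitted effect of over 50% in size.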 The settings on record: Drosophila S2 Gal4-VP16 UAS-luciferase, luminescence, 20 h; series mostly up to 53.6 µM. Background: A counterscreen serves to expose hits that act by an unwanted route or on another target.
For `CCc1ccc(NC(=O)Cn2nc(C)c([N+](=O)[O-])c2C)cc1`, the Potency entry is “inactive”. Regarding `CC(C)=N/N=C1/NC(=O)C(Cc2ccccc2)S1` (stereo unspecified), the Potency was 2.82 µM (active). In the case of `CCOc1ccc(NC(=O)C(C)N2C(=O)c3ccccc3C2=O)cc1` (stereo unspecified), the Potency entry was “inactive”.

As for `CN(Cc1nc2ccccc2s1)C(=O)c1ccc(F)cc1`, the Potency result was “inactive”. Still for that read-out and setting: next, `COc1ccc(OCc2cc(C(=O)N3CCCC3)no2)c2ccccc12`: “inactive”; `O=C(c1cc(C(F)(F)F)cc(C(F)(F)F)c1)N1CCC2(CC1)CN(c1ccncc1)C2`: “inactive”.

Regarding `CC(C)(COC(=O)Nc1ccccc1)COC(=O)Nc1ccccc1`, the Potency result was “inactive”.

On to `CN(C)c1ccc(/C=C/C(=O)c2ccc(C(C)(C)C)cc2)cc1[N+](=O)[O-]`, for which the Potency entry is “inactive”. In the case of `O=C(N/N=C/c1c[nH]c2ccccc12)c1cc2ccccc2o1`, the Potency result is “inactive”. `O=C(CCc1ccccc1)NNC(=O)c1ccc(Br)cc1`: the Potency entry was “inactive”. `COc1ccc(CN2CC(C(=O)NCCc3ccc(Cl)cc3)CC2=O)cc1` (stereo unspecified): the Potency entry was “inactive”. As to `COc1cccc(NC(=O)c2ccc(S(=O)(=O)N(C)C)cc2)c1`, the Potency result is “inactive”.

Turning to `O=C(NCCCO)c1cc2c([nH]c3ccccc32)c(-c2ccc(F)cc2)n1`, the Potency entry is “inactive”.

Turning to `O=C(N/C(=C\c1ccc([N+](=O)[O-])cc1)C(=O)N1CCOCC1)c1cccc(Br)c1`, the Potency entry is “inactive”.

As for `COc1ccc(-c2nn(-c3ccccc3)cc2C(=O)Nc2nccs2)cc1OC`, the Potency is 22.4 µM (active). As for `COc1ccccc1N(C)C(=O)c1cc(S(=O)(=O)N2CCc3ccccc32)cn1C`, the Potency result was “inactive”. Same read-out and setting: next, `COc1ccc(NC(=O)COc2ccc(C(=O)c3ccc(F)cc3)cc2)cc1S(N)(=O)=O`: “inactive”; `C=CCCN(C(Cc1ccccc1)C(=O)OC)S(=O)(=O)c1cc(Br)ccc1Br` (stereo unspecified): “inactive”; `O=C(N/C(=C/c1ccc(Cl)cc1)C(=O)N1CCCCC1)c1ccco1`: “inactive”. Take `Cc1cccc(N=Nc2c(C)[nH]n(-c3ccccc3)c2=O)c1`: the Potency result is “inactive”. Still for that read-out and setting: the same measure for `COc1ccc(C)cc1NC(=O)C(OC(=O)c1cccc(S(=O)(=O)N(C)c2ccccc2)c1)c1ccccc1` (stereo unspecified): “inactive”; for `O=C(c1ccccc1F)N(Cc1ccccc1)Cc1ccccc1`: “inactive”; for `CC1CN(S(=O)(=O)c2ccc(C(=O)Nc3sccc3C(N)=O)cc2)CC(C)O1` (stereo unspecified): “inactive”. Same read-out and setting: the same measure for `CCCCn1c(SCC(=O)NCC2CCCO2)nc2ccc(N3CCOCC3)cc2c1=O` (stereo unspecified): 11.2 µM (active). On the same count and under the same terms, the same measure for `Cc1cc(N2C(=O)C(O)=C(C(=O)c3ccc(C)o3)C2c2ccc(OCc3ccccc3)cc2)no1` (stereo unspecified): “inactive”. For the compound `COc1ccc(/C=N/OCc2ccccc2C#N)c(OC)c1`, the Potency result was “inactive”. `COc1ccc(N2CCC(CNC(=S)Nc3c(C)cccc3C)C2)cc1` (stereo unspecified): the Potency is 2.24 µM (active). For the compound `CCn1c(=O)c2ccccc2n(CC(=O)N2CCCc3ccccc32)c1=O`, the Potency result is “inactive”. The same measure, in the same setting: next, `COc1ccccc1Oc1ccc(S(=O)(=O)Nc2cccnc2)cc1`: 17.8 µM (active); `S=C(NN=C1CCN(Cc2ccccc2)CC1)NC1CCCCC1`: “inactive”.

As to `CN(C)S(=O)(=O)c1cccc(NC(=O)COC(=O)c2cc(=O)[nH]c(=O)[nH]2)c1`, the Potency entry is “inactive”. With `CCN(C(=O)C1CCCN(c2nc(-c3ccc(OC)cc3)no2)C1)c1ccc(OC)cc1` (stereo unspecified), the Potency result was “inactive”. In the case of `Cc1ccc(/C=N/NC(=O)CNC(=O)COc2ccccc2)o1`, the Potency entry was “inactive”. The same measure, in the same setting: next, `CCOC(=O)c1c(NC(=S)Nc2ccccc2C)sc2c1CCC2`: 5.62 µM (active); `Cc1cc(=O)[nH]c(Nc2cccc(Br)c2)n1`: “inactive”. Take `OC(COc1ccc2ccccc2c1)CN1CCOCC1` (stereo unspecified): the Potency entry is “inactive”. `CC1(C)Cc2c(sc(NC(=O)C(=O)NCC3CCCO3)c2C(=O)O)CO1` (stereo unspecified): the Potency result is “inactive”. For `COC(=O)[C@H](Cc1ccccc1)NC(=O)Nc1ccc(OC)cc1`, the Potency result was “inactive”.

For the compound `CC(=O)N1CCCc2cc(S(=O)(=O)N3CCCC(C(=O)NCc4ccc(Cl)cc4)C3)ccc21` (stereo unspecified), the Potency result is “inactive”. Take `CCCCC1S/C(=N/N=C/c2cccs2)NC1=O` (stereo unspecified): the Potency was 0.316 µM (active). Turning to `COc1cc(/C=C2\C(=N)N3N=C(CC(=O)N4CCOCC4)SC3=NC2=O)cc(OC)c1OC`, the Potency result is “inactive”. The same measure, in the same setting: next, `Cc1ccccc1N1CC(C(=O)Nc2nnc(SCCC3OCCO3)s2)CC1=O` (stereo unspecified): “inactive”; `CCOC(=O)c1c(NC(=O)C2(C)Cc3ccccc3C(=O)O2)sc2c1CCCC2` (stereo unspecified): “inactive”; `Cc1cccc(NC(=O)c2nc(S(=O)(=O)Cc3ccccc3)ncc2Cl)c1`: 4.47 µM (active). As to `Cc1noc(C)c1CCC(=O)N1CCCC(CO)(Cc2ccccc2)C1` (stereo unspecified), the Potency result is “inactive”. For the compound `O=C(Nc1nnc(-c2ccc(Cl)cc2)o1)c1ccccc1Br`, the Potency is 4.47 µM (active).

Consider `COc1ccc(OC)c(CCNC(=O)CCn2ccc3cc(S(=O)(=O)N4CCCC4)ccc32)c1`, for which the Potency result was “inactive”.

In the case of `O=C(Nc1ccc(N2CCCC2=O)cc1)c1cncc(Br)c1`, the Potency result was “inactive”. In the case of `Cc1cc(C)cc(NC(=S)NCc2ccc(F)cc2)c1`, the Potency is 3.98 µM (active). As for `Cc1ccc2cccc(OCCCOc3ccccc3CO)c2n1`, the Potency entry is “inactive”. As for `O=C(NCCN1CCCC(O)C1)c1cc(COc2c(F)cccc2F)on1` (stereo unspecified), the Potency entry is “inactive”. As to `Cc1ccc(C(=O)NCCNC(=O)c2ccccc2)cc1`, the Potency result was “inactive”. Consider `CCC(=O)Nc1nc(C)c(C(=O)Nc2cccc(Cl)c2)s1`, for which the Potency entry is “inactive”. For `COc1ccccc1C(=O)N1CC2(C)CC1CC(C)(C)C2` (stereo unspecified), the Potency entry was “inactive”.

For `CCOc1ccc(N2C(=O)CC(N(O)c3ccccc3)C2=O)cc1` (stereo unspecified), the Potency result was “inactive”. Still for that read-out and setting: the same measure for `CCOC(=O)C1CCN(C(=O)COc2cccc3ccccc23)CC1`: “inactive”; for `CC(=O)N(CCCN(C)C)c1nc2ccc(C)cc2s1`: “inactive”. `Cc1ccc(C(=O)N2CC(=O)Nc3ccc(F)cc3C2c2ccc(F)cc2)cc1` (stereo unspecified): the Potency result was “inactive”. Turning to `Cc1ccc(S(=O)(=O)NC2CCCCCC2)cc1C(N)=O`, the Potency entry is “inactive”. Consider `Cc1ccc(NS(=O)(=O)c2ccc3c(c2)oc(=O)n3C)c(C)c1`, for which the Potency result was “inactive”.

Turning to `CCCOc1ccc(C2=CSC3=NCCN23)cc1Cl`, the Potency result is “inactive”. In the case of `CCN1CCN(CCNC(=O)c2ccc3c(c2)NC(=O)/C(=C\c2ccc(OC)c(OC)c2)S3)CC1`, the Potency result was “inactive”.

As to `C/C(=N\NC(=S)NCc1ccccc1)c1ccc(Cl)cc1`, the Potency was 0.794 µM (active). As for `Cc1ccc(S(=O)(=O)N(CC(=O)Nc2cccnc2)c2ccc(Br)cc2)cc1`, the Potency entry was “inactive”.

Consider `CC1CC(C)CN(S(=O)(=O)c2cccc3nonc23)C1` (stereo unspecified), for which the Potency entry is “inactive”. Turning to `Cc1ccc(-n2nc3c(=O)n(C(C)C(=O)NCc4ccc5c(c4)OCO5)nc(C)c3c2C)cc1` (stereo unspecified), the Potency result was “inactive”. Consider `Cc1ccc(SC(CC(=O)c2ccc(C(C)(C)C)cc2)C(=O)O)cc1` (stereo unspecified), for which the Potency is 5.01 µM (active).

On to `COc1ccc(CCC(C)N2CCc3ccccc3C2)cc1` (stereo unspecified), for which the Potency entry was “inactive”.

As to `COc1ccc(C(=O)/C=C/Nc2ccccn2)cc1`, the Potency was 3.55 µM (active). On the same count and under the same terms, next, `COCCN(C(=O)CCC(=O)Nc1ccccn1)C(C(=O)NCCC(C)C)c1ccc(OC)cc1` (stereo unspecified): “inactive”; `Cc1ccc(S(=O)(=O)CC(=O)Nc2nnc(C)s2)cc1`: “inactive”; `CN(c1ccccc1)S(=O)(=O)c1ccc2[nH]c(=O)[nH]c2c1`: “inactive”. On the same count and under the same terms, next, `Cc1cc(/C=N/NC(N)=O)c(C)n1C1CCCCC1`: “inactive”; `COc1cc(-c2n[nH]c(=S)n2Cc2ccccc2)cc(OC)c1OC`: “inactive”; `CC(=O)NC(=O)c1ccccc1O`: “inactive”. Turning to `CCOC(=O)CN/C=C(\C#N)c1ccc(F)cc1`, the activity, negative = inhibition is -4.69% [at 10 µM]. In the case of `CC1CC2=C(CC1/C=N/NC(N)=S)C(C)(C)CCC2` (stereo unspecified), the Potency was 2.82 µM (active).

Regarding `COc1ccc(CNC(=O)/C(C#N)=C/c2cccc(OC)c2OC)cc1`, the Potency result is “inactive”.

With `CCOC(=O)C1=C(NC(=S)NC(=O)c2ccccc2)c2ccccc2CC1(C)C`, the Potency was 11.2 µM (active). Take `CCSc1nnc(-c2cc3c(s2)-c2ccccc2CC3)o1`: the Potency was 2.51 µM (active). `S=C1SCN(CCN2CCOCC2)CN1Cc1ccccc1`: the Potency result was “inactive”. Turning to `Cc1cc(-c2n[nH]c(=S)n2/N=C/C(Br)=C/c2ccccc2)n[nH]1`, the Potency is 11.2 µM (active). On to `COc1cccc(NC(=O)[C@H](Cc2c[nH]c3ccccc23)NC(=O)[C@@H]2Cc3ccccc3CN2)c1`, for which the Potency result is “inactive”.

For `CN(C)c1ccc(/C=C/C(=O)c2ccc(O)cc2)cc1[N+](=O)[O-]`, the Potency is 5.01 µM (active). On to `Cc1nc2ccccc2n1CC(=O)N/N=C/c1cccnc1`, for which the Potency entry is “inactive”. Regarding `Cc1cccc(C(=O)NC(=S)N(C)C2CCCCC2)c1`, the Potency was 2.24 µM (active). For `CCN(CC)c1ccc(/C=N/NC(=O)c2cnccn2)c(O)c1`, the Potency was 5.62 µM (active). Regarding `CCC(=O)Nc1ccc2nc(C)n(Cc3ccccc3Cl)c(=O)c2c1`, the Potency entry is “inactive”. With `c1coc(CNc2ncnc3ccccc23)c1`, the Potency was 10 µM (active). On to `CCOC(=O)c1ccc2[nH]c3c(c2c1)CCCC3NC=O` (stereo unspecified), for which the Potency entry was “inactive”. Consider `COCCN(CC(=O)Nc1ccccc1C)S(=O)(=O)c1ccc(S(=O)(=O)N2CCCC2)cc1`, for which the activity, negative = inhibition is -1.46% [at 0.365 µM]. Take `CCOC(=O)[C@@H]1[C@H]2COc3cc(OC)ccc3[C@H]2N2C(=O)N(c3ccc(F)cc3)C(=O)[C@]12C`: the Potency result is “inactive”. On to `O=Cc1cn(Cc2ccccc2)nc1-c1cccnc1`, for which the Potency entry is “inactive”.

For `COC(=O)c1cccnc1NC(=S)NC(C)C`, the Potency is 4.47 µM (active).

Consider `CCC1C/C(=C/c2cccs2)C(=O)/C(=C/c2cccs2)C1` (stereo unspecified), for which the Potency result was “inactive”. In the case of `COc1cccc(CNC(=O)CCCC(=O)Nc2cccc([N+](=O)[O-])c2)c1`, the Potency entry is “inactive”. As for `CCN(CC)CCCNC(=O)COc1ccc2oc3c(c2c1)CCCC3`, the Potency entry was “inactive”.

Consider `COc1ccc(N2CCC(N3CCN(C)C(CCO)C3)CC2)cc1` (stereo unspecified), for which the Potency result was “inactive”. For `COc1cc(/C=N/Nc2nn3cnnc3c3ccccc23)cc(OC)c1OC`, the Potency result is “inactive”. As for `NC(=O)COC(=O)/C=C/c1ccc2ccccc2n1`, the Potency entry is “inactive”. The same measure, in the same setting: the same measure for `COc1ccc(CSc2nnnn2-c2ccc(C(=O)O)cc2)cc1`: “inactive”; for `COc1ccc(CCNC(=O)Cc2ccc(C)cc2)cc1OC`: “inactive”; for `Fc1ccccc1CNC(=S)Nc1ccc(Cl)cc1`: 7.08 µM (active). With `CN(CC(=O)NCc1ccc(Cl)cc1)S(=O)(=O)c1cccs1`, the Potency entry is “inactive”. For the compound `CCOc1ccc(N(CC)S(=O)(=O)c2cccc3nsnc23)cc1`, the Potency result was “inactive”. For `Cc1ccc(SCC(=O)Nc2ncc(C)s2)cc1`, the Potency result is “inactive”.
